# High-throughput results as filed in PubChem BioAssay.
# In the library only some 2.8% were active in any assay of this set; here they are far more common.
# CF NFkB inh = inhibitors of cystic fibrosis induced NF-kB. 360,000 compounds, 0.86% hits. inhibition, % at 5 µM. KKLEB NF-kB-GFP reporter, PAF-induced, GFP fluorescence overnight;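 active = at least 50% inhibition at 5 µM, scaled per plate between neutral and stimulator controls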;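 note: PAF is a Pseudomonas aeruginosa culture filtrate used as stimulus; plate controls were PAF-stimulated DMSO wells for no effect and unstimulated DMSO wells for full effect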
# MITF TRPM1 inh = reduces MITF-dependent TRPM1 promoter luciferase signal; 330,000 compounds, 0.83% hits; inhibition, % at 12.5 µM; SK-MEL-5 TRPM1 promoter luciferase, 24 h;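 active = mean inhibition across replicates of 60% or more, whatever share of single replicates reaches that level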
# KKLEB tox = counter-screen for CF NF-kB inhibitors: cytotoxicity; KKLEB CF airway cells viability, ATPlite luminescence, overnight; active compounds read low; cells stimulated with P. aeruginosa culture filtrate; activity change (cytotoxicity), % at 5 µM; 360,000 compounds, 0.36% hits;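 active = corrected activity change at or below -50% at 5 µM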
# Shn3 3UTR inh = Schnurri-3 reporter inhibition in Clone20 osteoblasts; AID 588674; inhibition, % at 12.5 µM; Clone20 osteoblast Shn3 3'UTR firefly luciferase, 24 h; 360,000 compounds, 0.52% hits;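 active = mean inhibition of at least 75% with every replicate also reaching 75%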;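 note: 0% = median of neutral control wells and 100% = pilot-screen positive control compound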
# Peg3 prom inh = inhibitors of Peg3 promoter. HeLa PEG-Prom luciferase reporter, luminescence, overnight. inhibition, % at 20 µM. 360,000 compounds, 1.7% hits;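 active = inhibition of at least 50% at 20 µM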
# HIF-2a block = HIF-2a inhibition; 786-0 RCC cells HIF-2a reporter, luciferase luminescence, overnight; inhibition, % at 18.8 µM; 360,000 compounds, 0.72% hits;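 active = inhibition of the luminescence signal of 40% or more relative to plate controls, in a single-dose primary screen at 18.75 µM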
# Mdm2 MdmX conf = Mdm2/MdmX (human) interaction inhibition, confirmed; inhibition, % at 8 µM; shares compounds with HIF-2a block; 740 compounds, 99% hits; SaOS-2 split-luciferase Mdm2/MdmX complementation, luminescence;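 active = mean inhibition of the luminescence signal across two replicates at or above 26 percent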
# Target sequence (O15151 whole entry, looked up): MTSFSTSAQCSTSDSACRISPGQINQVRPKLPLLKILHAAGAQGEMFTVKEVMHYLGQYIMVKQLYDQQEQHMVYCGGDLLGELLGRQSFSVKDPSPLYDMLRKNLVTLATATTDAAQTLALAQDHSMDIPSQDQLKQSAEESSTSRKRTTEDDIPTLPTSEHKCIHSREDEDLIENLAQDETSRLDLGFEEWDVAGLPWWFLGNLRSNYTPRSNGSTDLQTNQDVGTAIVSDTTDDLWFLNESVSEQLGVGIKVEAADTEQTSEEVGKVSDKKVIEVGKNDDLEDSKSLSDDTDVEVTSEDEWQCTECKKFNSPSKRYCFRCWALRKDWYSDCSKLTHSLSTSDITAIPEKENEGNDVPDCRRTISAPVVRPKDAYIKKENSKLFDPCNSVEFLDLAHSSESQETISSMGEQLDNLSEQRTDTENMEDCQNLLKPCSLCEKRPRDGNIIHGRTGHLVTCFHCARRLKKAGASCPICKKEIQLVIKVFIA
# Target sequence (Q00987 whole entry, looked up): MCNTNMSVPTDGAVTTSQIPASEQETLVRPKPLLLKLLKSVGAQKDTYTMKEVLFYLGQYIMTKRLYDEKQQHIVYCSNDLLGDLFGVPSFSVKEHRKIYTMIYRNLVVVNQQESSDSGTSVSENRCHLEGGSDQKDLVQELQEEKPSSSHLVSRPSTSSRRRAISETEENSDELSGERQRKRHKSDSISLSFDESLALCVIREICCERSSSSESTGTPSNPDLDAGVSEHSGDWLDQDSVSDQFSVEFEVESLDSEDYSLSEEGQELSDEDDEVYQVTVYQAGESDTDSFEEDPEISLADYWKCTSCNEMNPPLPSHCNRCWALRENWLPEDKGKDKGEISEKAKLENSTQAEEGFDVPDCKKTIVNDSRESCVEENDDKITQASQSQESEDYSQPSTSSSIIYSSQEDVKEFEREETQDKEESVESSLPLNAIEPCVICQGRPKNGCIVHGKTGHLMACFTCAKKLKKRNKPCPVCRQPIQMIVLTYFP
# HIF-2a inh conf = HIF-2a inhibition, single concentration confirmation | 786-0 RCC cells, HIF-2a luciferase reporter luminescence, overnight | inhibition, % at 18.8 µM | 1,800 compounds, 56% hits | AID 651580 | shares compounds with HIF-2a block;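 active = mean inhibition across four replicates of at least 40 percent at the single tested concentration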
# HIF-1a cs = counter-screen for HIF-2a inhibitors: HIF-1a inhibition in MiaPaCa-2 cells | inhibition, % at 18.8 µM | shares compounds with HIF-2a block | 1,800 compounds, 72% hits | MiaPaCa-2 HIF-1a luciferase reporter, desferoxamine, overnight | AID 651589;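 active = mean inhibition of the reporter signal across four replicates at the single tested dose of 50% or more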
# Numbers without * were called inactive; ? = inconclusive; . = no result shown.
SMILES,CF NFkB inh,MITF TRPM1 inh,KKLEB tox,Shn3 3UTR inh,Peg3 prom inh,HIF-2a block,HIF-2a inh conf,HIF-1a cs,others
N#C/C(=C/c1cccc(O)c1)C(=O)NCc1ccc(Cl)cc1,19.2,-5.2,-9.4,-4.7,-11.1,77.2*,29.9,45.9,
Cc1ccc(NC(=O)c2ccc(Cl)c(N3C(=O)C=CC3=O)c2)cc1,28.0,37.9,-1.0,91.8*,101.2*,49.4*,24.7,-34.0,
C=CCOc1ccc(/C=C/C(=O)OCC(=O)NCc2ccco2)cc1,14.6,-12.2,-1.9,-1.7,-28.1,-11.1,.,.,
Cc1ccc(C)c(NC(=O)C2CCCN2/C=C/C(=O)C(F)(F)F)c1 (stereo not drawn),7.7,-0.3,-2.9,-26.8,13.4,20.8,.,.,
COc1cc(F)cc(-c2ccc3c(c2)c(-c2cccs2)c(-c2cc(OC)cc(OC)c2)n3C)c1,24.6,-3.8,-21.4,7.9,4.1,12.3,.,.,
O=C(Nc1ccc(-c2nc3cccnc3s2)cc1)C1CCCO1 (stereo not drawn),26.6,.,-18.4,83.5,49.6,58.5*,69.2*,44.9,
O=C(NC(c1ccc2c(c1)OCO2)c1ccccn1)C1CCN(CCOc2ccccc2)CC1 (stereo not drawn),1.8,.,-5.6,-17.7,-3.5,0.8,.,.,
N#CC1=C(N)N2C(=C(C#N)C1c1ccc(Br)cc1)Nc1ccccc12 (stereo not drawn),.,.,.,.,.,.,.,.,Mdm2 MdmX conf=101.2*
COCC(C)n1c(C)cc(C(=O)COC(=O)c2cc(=O)[nH]c3ccccc23)c1C (stereo not drawn),3.6,.,-2.6,32.3,52.0*,43.2*,44.8*,36.3,
CCCc1cc(=O)[nH]c2nnc(SCC(=O)Nc3cc(C)on3)n12,-16.6,-5.3,14.6,-1.5,5.9,17.2,.,.,
Cc1nc2ccc(NC(=O)c3nn(CC(C)C)c(=O)c4ccccc34)cc2s1,-12.7,11.9,4.1,-10.2,-42.6,-46.6,.,.,Mdm2 MdmX conf=93.2*
CN(CC#CC1(O)c2ccccc2-c2ccccc21)Cc1ccccc1,6.5,-0.7,-1.7,-11.4,15.5,3.1,.,.,
C/C(=N\N=C(N)N)c1cc(Cl)ccc1Cl,-2.9,11.4,9.2,32.1,7.1,10.7,.,.,
O=c1c2cc(NC(=S)NCCN3CCCCCC3)ccc2nc2n1CCCCC2,17.2,3.4,1.2,-5.2,11.6,3.7,.,.,
Cc1cc(C(=O)CSc2nnnn2C)c(C)n1CCc1ccc(F)cc1,-8.4,2.3,8.0,-5.7,4.4,3.2,.,.,
CS(=O)(=O)c1ccc(C(=O)Nc2ccc(N3CCOCC3)cc2)c(Cl)c1,-5.6,2.7,-1.4,-12.1,1.4,2.5,.,.,
C#CC(=O)CC1(CN(Cc2ccccc2)C(=O)OC(C)(C)C)CCCCC1,84.4*,4.6,-104.2*,20.6,60.4*,44.0*,2.4,19.1,
C=C1C(=O)C23CCC4C(C)(C(=O)OC)CCCC4(C)C2CCC1(O)C3 (stereo not drawn),101.3*,116.7*,-102.3*,96.0*,101.1*,91.3*,98.6*,102.9*,
COc1ccc(CCn2c(C)c(C(C)=O)c(C(C)=O)c2C)cc1OC,12.2,13.3,5.0,-13.3,-4.4,13.3,.,.,
CCC(=O)Nc1ccc(C(=O)Cn2ncc(Cl)c(Cl)c2=O)cc1,43.9,?,-3.9,.,106.3*,89.7*,-9.0,105.1*,
COCCNc1nnnc2c1sc1nc(N3CCOCC3)c3c(c12)CC(C)(C)OC3,-4.9,-1.3,15.5,-9.0,22.2,14.9,.,.,
C=C1CCc2c([nH]c3ccc(OCC(C)C)cc23)C1=O,29.4,57.8,-21.4,81.5,103.1*,95.9*,-5.7,66.7*,
